Test results from PubChem BioAssay (NCI).
“And” between values parts separate entries of the source, which are not always exact repeats. Equal entries are not always repeated. Compounds without any hit were thinned out: in the full panel of roughly 79,000, 15% have a hit. Rule as the data show it: active = growth inhibition above about 70%; inactive = the rest. Where a SMILES comes first, the peptide text is derived from it. The star is where a group is joined. Fmoc = O=C(OCC1c2ccccc2-c2ccccc21)*; Boc = CC(C)(C)OC(=O)*; OtBu = CC(C)(C)O*

Assays:
[1] = NCI Yeast Anticancer Drug Screen. Data for the rad50 strain (AID 155);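 also: 0% = growth of vehicle-only cultures of the same strain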; details: S. cerevisiae rad50 strain growth inhibition; at 50.0 µM; hits give high values
Summary of the method: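 Inhibition values express reduced yeast growth in compound-treated cultures relative to vehicle-treated controls.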

[2] = NCI Yeast Anticancer Drug Screen. Data for the mec2-1 strain (AID 157); details: S. cerevisiae mec2-1 strain, at 50.0 µM, hits give high values
Summary of the method: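 Using mec2-1 yeast: add compound, measure growth, express inhibition versus vehicle-treated cultures.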

[3] = NCI Yeast Anticancer Drug Screen. Data for the sgs1 mgt1 strain (AID 161);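 also: 0% = growth of cultures given vehicle only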; details: S. cerevisiae sgs1 mgt1 strain, at 50.0 µM, hits give high values
Summary of the method: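 Compounds are added to genetically altered yeast, and growth is compared with cultures given vehicle alone to give percent inhibition.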

[4] = NCI Yeast Anticancer Drug Screen. Data for the cln2 rad14 strain (AID 165);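 also: 0% = growth equal to vehicle treated cultures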; details: S. cerevisiae cln2 rad14 strain, at 50.0 µM, hits give high values
Summary of the method: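 Yeast strain cln2 rad14, bearing defects in cell cycle control and DNA repair, serves as the test system; values reflect growth inhibition compared with vehicle.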

[5] = NCI Yeast Anticancer Drug Screen. Data for the bub3 strain (AID 167); details: S. cerevisiae bub3 mutant strain, at 50.0 µM, hits give high values
Summary of the method: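 Steps: expose the mutant yeast strain to compound; grow alongside vehicle-treated cultures; measure growth; express inhibition against the vehicle cultures.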

[6] = NCI Yeast Anticancer Drug Screen. Data for the mlh1 rad18 strain (AID 175); details: S. cerevisiae mlh1 rad18 strain growth inhibition; at 50.0 µM; hits give high values
Summary of the method: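 Steps: expose repair-defective yeast to compound; measure growth; express inhibition against vehicle-treated controls.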

Measured: growth inhibition

CC(=O)c1c(-c2cccc3ccccc23)c(C#N)c(=S)n(C2OC(CO)C(O)C(O)C2O)c1C (stereo not drawn)
inactive: [1] -18.7% and 15.5% | [2] 12.1% and 15% | [3] 2.25% and 32% | [4] 12.3% and 28.2% | [5] 21.1% and 32.1% | [6] 1.55% and 44.9%

Cc1ccc(S(=O)(=O)N(C)c2ccccc2)cc1
inactive: [1] -18.6% and -3.7% | [2] -50.7% and -1.25% | [3] -0.55% and 10.2% | [4] 1.2% and -25.4% | [5] 11.8% and 16.3% | [6] -10% and 9.95%

COC(=O)/C=C\C(=O)O
inactive: [1] -4.95% and 5.05% | [2] -4.85% and -16.4% | [3] -1.75% and -2.6% | [4] -15.7% and -17.2% | [5] 3.35% and -23.7% | [6] 14.2% and 8.65%

COc1ccc2[nH]ccc(=O)c2c1
inactive: [1] -28.1% and 8.75% | [2] -24.3% and -0.05% | [3] -47.5% and 12.3% | [4] -4.25% and -5.6% | [5] -43% and -3.7% | [6] -18.7% and 5.95%

CCSC(SCC)C(OC(C)=O)C(OC(C)=O)C(COC(C)=O)OC(C)=O (stereo not drawn)
inactive: [1] -2.1% and -16.1% | [2] -2.3% and -2.8% | [3] 8.1% and 4.4% | [4] -40% and -18.2% | [5] -7.25% and -3.55% | [6] 16.6% and 10.9%

COc1cc(C)c2c(ccc3ccccc32)n1
inactive: [1] 24.6% and 23.9% | [2] 19.5% and 24.4% | [3] 16.5% and 11.2% | [4] -9.35% and 21.9% | [5] 10.2% and 16.4% | [6] 61.2% and 18.9%

CC(C)(C)OC(=O)CCC(NC(=O)OCC1c2ccccc2-c2ccccc21)C(=O)NC(Cc1c[nH]c2ccccc12)C(=O)NC(CCCCNC(=O)OC(C)(C)C)C(=O)N1CCCC1C(=O)NCC(N)=O (stereo not drawn) (Fmoc-E(OtBu)WK(Boc)PG-NH2; configuration not given here)
inactive: [1] -24.2% and -27.9% | [2] -23.1% and -22.1% | [3] -12.7% and -17% | [4] 5.7% and 12.8% | [5] -16.6% and -4.35% | [6] -17.8% and -22.2%

O=C(CCCC(=O)NO)NO
inactive: [1] 5.4% and 2.75% | [2] -2.25% and 0.6% | [3] -1.3% and -6.9% | [4] -8.15% and -26.6% | [5] -5.05% and -22.9% | [6] 2.65% and -37.4%

CCCCC(CC)CCC(C)OC(=O)CCl (stereo not drawn)
inactive: [1] 15.4% and 0.5% | [2] -2.8% and -6.75% | [3] 2.5% and -19.6% | [4] -36.4% and -22.6% | [5] -6.25% and -15.2% | [6] -1.9% and 10.2%

O=C(OC(=C(c1ccccc1)c1ccccc1)c1ccccc1)c1ccccc1
inactive: [1] 12.8% and -6.95% | [2] -0.2% and -10.2% | [3] -4.45% and 15.2% | [4] -9.6% and -22.2% | [5] -0.05% and 5.6% | [6] 11.2% and 20.4%

Cc1ccc(NC2=CC(=O)C(=O)c3ccccc32)cc1
inactive: [1] 30% and 22.6% and 45.2% | [2] 40.7% and 36% and 14.1% | [3] 25% and 26.8% and 32.3% | [4] 5.55% and 8.9% and 30.9% | [5] 25.1% and 26.9% and 54.6% | [6] 15.4% and 60.9% and 33.4%

O=C1C=CC(=O)O1 (tested in a mixture with another compound)
inactive: [1] 13.5% and 5.85% | [2] 18% and 1.85% | [3] 10.6% and 2.55% | [4] 38.1% and 4.45% | [5] 30.9% and 17% | [6] 22.4% and 13.3%

COc1nc2c(c(=O)n1C)NC(C(O)C(O)CO)C=N2 (stereo not drawn)
inactive: [1] -34.7% and -26.7% | [2] -20.6% and -33.5% | [3] -23.8% and -25.8% | [4] -5.05% and 8.25% | [5] -14.8% and -15.7% | [6] -23.4% and -17.4%

Cc1ccc(S(=O)(=O)Oc2cc(N)c3c(n2)CCC3)cc1
inactive: [1] -4.7% and 5.5% | [2] -13.6% and -7.8% | [3] 7.8% and -23.3% | [4] -48.2% and 6.55% | [5] -16.2% and -0.65% | [6] -3.45% and 0.5%

O=C1NC2OC(CO)C(O)C(O)C2O1 (stereo not drawn)
inactive: [1] -44.6% and -35.5% | [2] -7.65% and -15.7% | [3] -51% and -63% | [4] -24.5% and -10.2% | [5] -61.6% and -22.9% | [6] -64.4% and -54.4%

CC1CCC2(OC1)OC1CC3C4CCC5CC(O)CCC5(C)C4CCC3(C)C1C2C (stereo not drawn)
inactive: [1] 22.4% and -15.3% | [2] -29.8% and -19.3% | [3] 2.45% and -24.1% | [4] 7.15% and 0.8% | [5] 9.4% and -9.1% | [6] 26.8% and -12.7%

O=c1[nH]c(F)nc2c1ncn2C1OC(CO)C(O)C1O (stereo not drawn)
inactive: [1] -9.5% and -20.3% | [2] -5% and -12.8% | [3] -5.7% and -20.9% | [4] -16.4% and 8.4% | [5] 8.75% and -10.6% | [6] -21.2% and 6%

COc1cc(C=O)ccc1O
inactive: [1] 0.2% and 12.1% | [2] -0.35% and 2.65% | [3] -5.95% and 15.9% | [4] 4.45% and 6.3% | [5] -1.9% and 13.4% | [6] 7.75% and 14.2%
